In PubChem BioAssay (Tox21) one finds Potency data, which are given here for 25 compounds.

A short description of assay [1]: qHTS assay to identify small molecule antagonists of the thyroid receptor (TR) signaling pathway (AID 743065). Also: nearly all actives have a fitted effect of over 55% in size. Also: potency is read from the fitted curve at half-maximal effect. The essentials: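 Antagonism measured as loss of luciferase signal in GH3 cells stably carrying a TRE-luciferase reporter, co-treated with compound and T3 (1 nM final) for 23.5 h at 37 C. Viability was read in the same well by CellTiter-Fluor.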
In general terms: Quantitative high-throughput screening tests each substance at several concentrations.

For assay [2], the system named is thyroid hormone receptor (rat, GH3 cells). Kind of assay: qHTS assay to identify small molecule agonists of the thyroid receptor (TR) signaling pathway (AID 743066; calls by dose curve).
Assay [3] has as its target Estrogen receptor (Homo sapiens) (UniProt P03372). Kind of assay: qHTS assay to identify small molecule antagonists of the estrogen receptor alpha (ER-alpha) signaling pathway (AID 743069; active = well fitted curve in the direction sought with a large enough effect in the signal ratio in the repeat runs, not every such curve was filed as active; the % refers to the signal ratio). The procedure, abridged:
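Antagonist mode: compounds in DMSO were co-added with 17beta-estradiol to ER-alpha-bla HEK293 cells (2% charcoal-stripped serum) and left 18 h at 37C. Reporter inhibition was measured as FRET fluorescence after 2 h LiveBLAzer substrate at room temperature.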

Assay [4] is described as follows: qHTS assay to identify small molecule antagonists of the estrogen receptor alpha (ER-alpha) signaling pathway - cell viability counter screen (AID 743074; calls by dose curve;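 also: HEK293 cells carrying ER-alpha-UAS-bla reporter stimulated with 17beta-estradiol; nearly all actives have a fitted effect of over 45% in size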).
In assay [5] the target is Estrogen receptor (Homo sapiens) (UniProt P03372). Description: qHTS assay to identify small molecule agonists of the estrogen receptor alpha (ER-alpha) signaling pathway (AID 743075; calls by dose curve;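 also: HEK293 GripTite cells with ER-alpha and UAS-driven beta-lactamase reporter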).
For assay [6] the target is unchanged. Kind of assay: qHTS assay to identify small molecule agonists of the estrogen receptor alpha (ER-alpha) signaling pathway using the BG1 cell line (AID 743079). Also: nearly all actives have a fitted effect of over 20% in size. Also: potency is read from the fitted curve at half-maximal effect.
The nature of assay [7]: qHTS assay to identify small molecule antagonists of the estrogen receptor alpha (ER-alpha) signaling pathway using the BG1 cell line (AID 743080; calls by dose curve;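 also: BG1 cells stimulated with 17beta-estradiol alongside compound; series mostly up to about 70 µM; nearly all actives have a fitted effect of over 25% in size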). The essentials: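 BG1Luc4E2, endogenous ER-alpha, 4xERE-luc; 5 d charcoal-stripped FBS, phenol red free; 24 h plating; cpd + 17beta-estradiol 21.5 h, 37 C/5% CO2; CellTiter-Fluor viability 30 min, then ONE-Glo luciferase 30 min RT.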

A short description of assay [8]: qHTS assay to identify small molecule antagonists of the estrogen receptor alpha (ER-alpha) signaling pathway using the BG1 cell line - cell viability counter screen (AID 743081).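 Also: compound given together with 17beta-estradiol as the ER stimulus; series mostly up to about 70 µM; nearly all actives have a fitted effect of over 45% in size.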
In assay [9] the target is Aromatase (Homo sapiens) (UniProt P11511). Kind of assay: qHTS assay to identify aromatase inhibitors (AID 743083). Also: series mostly up to about 70 µM; nearly all actives have a fitted effect of over 55% in size.

Results filed as inconclusive are left out. Values without a mark were called inactive. Calls of active or inactive are those of the source. Unless noted, calls follow the shape of the dose curve; as a rule, active = well fitted curve in the direction sought with a large enough effect in the repeat runs; inconclusive = weak or mixed curves; inactive = no such curve, though single readings can be large; an effect the other way counts as inactive or inconclusive.

Estrogen receptor (Homo sapiens), sequence (P03372 whole entry, looked up): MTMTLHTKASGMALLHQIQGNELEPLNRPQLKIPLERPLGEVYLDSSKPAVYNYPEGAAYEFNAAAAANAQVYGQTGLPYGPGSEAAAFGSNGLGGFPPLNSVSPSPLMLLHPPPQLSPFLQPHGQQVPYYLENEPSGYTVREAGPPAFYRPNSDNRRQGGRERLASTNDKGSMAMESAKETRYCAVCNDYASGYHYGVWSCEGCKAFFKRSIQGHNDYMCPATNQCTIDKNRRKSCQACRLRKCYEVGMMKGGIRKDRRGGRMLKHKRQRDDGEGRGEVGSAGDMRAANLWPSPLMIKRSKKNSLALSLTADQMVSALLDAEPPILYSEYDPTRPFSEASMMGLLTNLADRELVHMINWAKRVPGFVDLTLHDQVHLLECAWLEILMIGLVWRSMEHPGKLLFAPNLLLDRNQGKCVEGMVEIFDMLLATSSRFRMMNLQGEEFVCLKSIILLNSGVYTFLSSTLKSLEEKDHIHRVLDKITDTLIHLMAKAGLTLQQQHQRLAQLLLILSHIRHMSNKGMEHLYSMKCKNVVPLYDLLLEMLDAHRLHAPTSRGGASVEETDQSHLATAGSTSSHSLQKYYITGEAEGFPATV
Aromatase (Homo sapiens), sequence (P11511 whole entry, looked up): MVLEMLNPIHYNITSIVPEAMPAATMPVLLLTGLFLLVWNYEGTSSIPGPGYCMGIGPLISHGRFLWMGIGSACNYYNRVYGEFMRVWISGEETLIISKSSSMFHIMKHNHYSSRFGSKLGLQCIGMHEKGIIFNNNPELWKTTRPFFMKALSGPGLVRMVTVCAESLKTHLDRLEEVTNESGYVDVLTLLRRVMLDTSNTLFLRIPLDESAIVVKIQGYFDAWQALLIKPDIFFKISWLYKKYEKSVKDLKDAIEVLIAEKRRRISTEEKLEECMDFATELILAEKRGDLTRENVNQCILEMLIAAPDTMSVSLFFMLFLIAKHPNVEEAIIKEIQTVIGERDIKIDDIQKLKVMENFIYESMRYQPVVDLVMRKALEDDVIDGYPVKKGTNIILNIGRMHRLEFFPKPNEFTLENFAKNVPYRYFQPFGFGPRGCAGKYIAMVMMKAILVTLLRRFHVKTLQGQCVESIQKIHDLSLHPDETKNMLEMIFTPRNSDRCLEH

In the case of `COc1ccc(C2C(=O)c3ccccc3C2=O)cc1`, the Potency entry in assay [1], in [2], in assay [3], in assay [4], in [5] and in assay [7] was “inactive” in each case. The Potency result in assay [8] and in assay [9] was “inactive” each time. For the same compound, the Potency in assay [6] is 23.7 µM (active).
Regarding `O=C(NS(=O)(=O)/C=C/c1ccccc1)c1ccc(F)cc1Cl`, the Potency entry in [1], in [2], in assay [4], in assay [5], in assay [8] and in [9] was “inactive” throughout.
Turning to `C[C@H](CS)C(=O)N1CCC[C@H]1C(=O)O`, the Potency result in assay [1], in [2], in assay [4], in assay [8] and in assay [9] was “inactive” throughout.
As to `CC(=O)NCCO`, the Potency entry in [1], in assay [2], in assay [4], in assay [8] and in assay [9] was “inactive” each time.
In the case of `CC(C)c1ccc(C(=O)N=C(N)N)cc1S(C)(=O)=O`, the Potency result in assay [1], in [2], in assay [3], in [4], in [5] and in assay [8] was “inactive” each time. Further, the Potency result in assay [9] is “inactive”.
`COc1ccc(N)c([N+](=O)[O-])c1`: the Potency entry in assay [1], in assay [2], in assay [4], in assay [8] and in assay [9] was “inactive” throughout.
In the case of `COc1ccc(C(=O)NCc2ccc(OCCN(C)C)cc2)cc1OC`, the Potency result in assay [1], in assay [2], in assay [3], in [4], in assay [5] and in assay [6] was “inactive” each time. The Potency result in assay [8] and in [9] was “inactive” in each case.
In the case of `COc1ccc(/C=C/C(=O)c2ccc(OC)cc2OC)cc1`, the Potency in assay [1] was 26.6 µM (active). Also, the Potency result in assay [2], in assay [4], in assay [8] and in [9] was “inactive” each time.
Consider `CCSC(=O)N(CC)CC`, for which the Potency result in assay [1], in assay [2], in assay [3], in assay [4], in assay [5] and in assay [6] was “inactive” throughout. The Potency result in assay [8] and in assay [9] was “inactive” throughout.
In the case of `C=CCOC(=O)COCCC(C)C`, the Potency entry in [1], in assay [2], in assay [3], in assay [4], in assay [5] and in assay [6] was “inactive” in each case. For the same compound, the Potency result in assay [8] and in assay [9] was “inactive” each time.
For the compound `NC(=O)c1ccccc1[N+](=O)[O-]`, the Potency entry in assay [1], in assay [2], in assay [3], in assay [4], in [5] and in assay [6] was “inactive” each time. Further, the Potency entry in assay [8] and in [9] was “inactive” in each case.
On to `C1CCCCC1`, for which the Potency entry in assay [1], in assay [2], in assay [4], in assay [8] and in assay [9] was “inactive” each time.
As to `O=NN(CCCl)C(=O)NCCCl`, the Potency result in assay [1], in [2], in assay [4], in assay [5], in assay [6] and in assay [8] was “inactive” throughout. Moreover, in assay [9], the Potency result is “inactive”.
Turning to `CCCCCCC(CO)CCCC` (stereo not drawn), the Potency result in assay [1], in [2], in assay [4], in assay [8] and in assay [9] was “inactive” each time.
In the case of `O=C(O)CCS`, the Potency result in assay [1], in assay [2], in assay [4], in assay [5], in assay [6] and in assay [7] was “inactive” throughout. The Potency result in assay [8] and in assay [9] was “inactive” throughout.
Take `CC1C(C)(C)C2=C(C(=O)CCC2)C1(C)C` (stereo not drawn): the Potency entry in [1], in assay [2], in assay [3], in [4], in assay [5] and in [6] was “inactive” throughout. The Potency result in assay [8] and in assay [9] was “inactive” in each case.
On to `CCCCCCCCCCCCCOC(=O)CCSCCC(=O)OCCCCCCCCCCCCC`, for which the Potency result in assay [1], in assay [2], in assay [4], in assay [8] and in assay [9] was “inactive” throughout.
For `CC(=O)OC(C)C[N+](C)(C)C` (stereo not drawn), the Potency result in assay [3], in assay [4], in [5], in assay [6], in assay [7] and in assay [8] was “inactive” each time. In addition, the Potency result in assay [9] is “inactive”.
Regarding `Nc1cccc2c(N)cccc12`, the Potency entry in assay [2], in [3] and in assay [5] was “inactive” each time.
For the compound `COc1ccc(CCN(C)CCCN2CCc3cc(OC)c(OC)cc3CC2=O)cc1OC`, the Potency entry in assay [2], in assay [4], in [5], in assay [6], in assay [8] and in assay [9] was “inactive” throughout.
Consider `CCNc1nc(N)nc(Cl)n1`, for which the Potency entry in assay [1], in assay [4] and in assay [8] was “inactive” each time.
For `CC(CO)(CO)C(=O)O`, the Potency entry in assay [3], in assay [4], in [5], in assay [6], in [7] and in [8] was “inactive” throughout. Also, the Potency result in [9] is “inactive”.
For the compound `CC[C@@H](CO)NCCN[C@@H](CC)CO`, the Potency entry in assay [4], in assay [8] and in assay [9] was “inactive” in each case.
On to `CCN(CC)C(=O)N1CCN(C)CC1`, for which the Potency result in assay [4], in assay [8] and in assay [9] was “inactive” each time.
`CCCC(=O)OC(=O)CCC`: the Potency result in assay [1], in assay [2], in assay [8] and in assay [9] was “inactive” throughout.
